Compound activity (PubChem BioAssay)
Shown are actives, neighbours in structure and some others; about 6.1% of the full set was active somewhere.
D1 PAM – enhances dopamine response at the human D1 receptor; P21728; HEK293 TREx D1 cells, calcium flux, dopamine EC20 potentiation; potentiation, % at 10 µM; 0.036% of 360,000 active; AID 504651; in the data active = potentiation above about 30%; also: 0% is about no effect
Target sequence (P21728 whole entry, looked up): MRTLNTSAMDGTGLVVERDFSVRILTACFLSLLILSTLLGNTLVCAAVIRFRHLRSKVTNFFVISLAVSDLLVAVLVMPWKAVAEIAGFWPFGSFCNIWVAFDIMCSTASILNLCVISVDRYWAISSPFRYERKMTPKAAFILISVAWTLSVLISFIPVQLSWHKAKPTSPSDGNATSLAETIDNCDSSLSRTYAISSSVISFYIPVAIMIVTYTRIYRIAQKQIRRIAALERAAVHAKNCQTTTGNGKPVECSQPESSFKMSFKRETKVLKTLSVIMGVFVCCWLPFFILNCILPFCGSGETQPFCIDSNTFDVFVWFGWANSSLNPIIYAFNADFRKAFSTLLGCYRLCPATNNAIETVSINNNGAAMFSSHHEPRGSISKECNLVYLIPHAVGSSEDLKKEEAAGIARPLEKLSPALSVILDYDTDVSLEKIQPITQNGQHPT
DRD3 antagonist – blocks the human D3 dopamine receptor; D3R cells, DiscoveRx beta-arrestin luminescence, antagonist mode; hits give low values; max response, negative = inhibition, %; 2.5% of 360,000 active; in the data active = max response below about -50%; also: % is scaled to controls: 0 for no effect and ±100 for the full control effect
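Cells plated overnight at 1500 cells/well, then exposed to library compounds with dopamine controls for 90 minutes at 37 degrees C. DiscoveRx reagent added for 30–60 minutes at room temperature; luminescence read, quantitative HTS format.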
DRD3 agonist – agonists of human D3 dopamine receptor. P35462. D3R DiscoveRx beta-arrestin cells, luminescence, 90 min. max activation, %. 0.58% of 410,000 active; in the data active = max activation above about 30%; also: 0% is about no effect
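Agonist-mode cell screen: cells plated at 1500/well and incubated overnight at 37 °C, then exposed to library compounds for 90 min at 37 °C. Detection reagent was added for 30–60 min at room temperature, and luminescence was read.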
D1 agonist – human D1 receptor agonism. P21728. HEK293 T-REx D1 cells, calcium flux, agonist mode. activation, % at 2 µM. 1% of 360,000 active; in the data active = activation above about 30%; also: 0% is about no effect
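Tetracycline-induced HEK293 TREx D1 cells, force-coupled to calcium signalling, were dye-loaded with a no-wash calcium kit. Compound was pin-added after a 10 s baseline. Fluorescence was read kinetically at 1 cycle/s for 180 s, with calcium rises flagged as agonism.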
D1 antag – human D1 dopamine receptor antagonism. P21728. AID 504652. activity change, negative = inhibition, % at 10 µM. 3.2% of 360,000 active. HEK293 TREx D1 cells, calcium flux, dopamine EC80; hits give low values; in the data active = activity change below about -30%; also: % is scaled to controls: 0 for no effect and ±100 for the full control effect
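Inducible Hek293 Trex D1 cells (tetracycline, overnight, 30 C). Calcium dye 30–90 min RT. Antagonist mode: EC80 dopamine added after 180 s compound read.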
* hit, by the source's call; ? = inconclusive; · = not tested or not shown.

SMILES	D1 PAM	DRD3 antagonist	DRD3 agonist	D1 agonist	D1 antag
CCc1ccc(OCC(O)CN2CCN(c3ccc(OC)cc3)CC2)cc1 (centres undefined)	0	-27	-10	30*	-40*
O=c1[nH]c(-c2ccccn2)nc2sc(-c3ccccc3)cc12	3	?	-11	7	-31*
CCCCN(C)C(=O)C1CCCN(c2ncnc3onc(C)c23)C1 (centres undefined)	-7	·	-6	22	-22
COc1cccc(NC(=O)Nc2ccc(Br)cn2)c1	-7	0	49*	0	-14
Cc1[nH]c2ccc(Br)cc2c(=O)c1CN1CCOCC1	0	-70*	0	1	5
Cc1ccc(Sc2ccc(N3CCCC(C(=O)Nc4ccc(F)c(Cl)c4)C3)nn2)cc1 (centres undefined)	2	·	-3	1	3
COc1ccc(NC(=O)C2CCC(C)(C(=O)O)C2(C)C)cc1 (centres undefined)	-3	-55*	5	0	7
CC1CCN(CCCNc2cc(NCCO)c([N+](=O)[O-])c3nonc23)CC1	6	-20	-24	2	2
Cn1nnnc1Sc1ncnc2scc(-c3ccc(F)cc3)c12	-3	-57*	5	0	7
COc1cc(F)ccc1-c1cc(C(=O)NCc2ccc(C(F)(F)F)cc2)[nH]n1	·	-11	-18	·	·
O=C(CCc1c[nH]c2ccccc12)NC(Cc1ccccc1)C(=O)O (centres undefined)	-6	8	6	1	3
CN1CCCC1CCNS(=O)(=O)c1ccc(Br)cc1 (centres undefined)	-13	0	3	6	-33*
C=CCn1c(=S)[nH]c2cc(C(=O)N3CCN(c4ccccc4OC)CC3)ccc2c1=O	4	-1	3	0	23
CC(Oc1cc2oc(=O)cc(-c3ccccc3)c2cc1Cl)C(=O)NCC1CCC(C(=O)O)CC1 (centres undefined)	-5	24	3	2	-10
Cc1cccc(N2CCN(C(=O)CCc3nnc4n(CC(C)C)c(=O)c5ccccc5n34)CC2)c1C	-4	·	13	3	-4
COc1cc(CN(CCN(C)C)Cc2ccccc2)ccc1OCc1ccccc1	-17	-11	-9	25	-76*
CNC(=O)c1c(NC(=O)c2ccc(S(=O)(=O)N3CCCCC3)cc2)sc2c1CCC2	-1	·	-17	0	1
COc1ccc(NC(=O)CN(C)C(=O)c2cccc(S(=O)(=O)N3CCN(C)CC3)c2)cc1	-1	8	4	0	-10
CCCCCC(=O)Nc1cccc(S(=O)(=O)NC2=NCCCCC2)c1	2	-12	-1	1	-24
CC(C)c1ccc(OCC(O)CNC(C)c2ccccc2)cc1 (centres undefined)	11	14	-3	15	2
COc1ccc2[nH]c3c(c2c1)CCN1C(=O)C(CC(=O)NCCCn2ccnc2)C[C@H](C(=O)N(C(C)C)C(C)C)[C@@]31C (some centres undefined)	·	5	51*	·	·
CC(=O)c1ccc(OCC(O)CN2CCOCC2)cc1 (centres undefined)	-3	-7	-4	1	-35*
CCCSc1oc(-c2ccco2)nc1S(=O)(=O)c1ccc(Br)cc1	2	·	-1	17	-36*
COC(=O)c1ccc(COc2ccccc2/C=N/NS(=O)(=O)c2ccccc2)cc1	-8	-18	-20	2	-51*
CCC(=O)OCOc1ccc(/C=C2/CCC(CN(C)C)C2=O)cc1 (centres undefined)	·	-87*	-10	·	·
SMILES	D1 PAM	DRD3 antagonist	DRD3 agonist	D1 agonist	D1 antag
O=C(COC(=O)C1=COCCO1)Nc1cc(Cl)c(Cl)cc1Cl	·	13	-2	·	·
CCOCCCNC(=O)c1ccc2c(=O)n(CCc3ccccc3)c(=O)[nH]c2c1	-1	·	6	0	-39*
CCCSCCCNC(=O)c1ccc(Cn2c(=O)c3cccn3c3cccnc32)cc1	0	·	12	9	-2
Cc1nn(-c2ccccc2)c2c1cc1c(=O)[nH]c(=O)nc-1n2-c1cccc(C(F)(F)F)c1	1	·	2	1	34
Cc1cccc(Cn2c(COc3ccc(Cl)cc3)nc3ccccc32)c1	-3	·	-20	32*	-9
COc1ccc(-c2cc(-c3ccc(C)cc3)nc3c2COc2ccccc2-3)cc1	0	·	-7	1	8
COc1cccc(N2CCN(C(=O)c3cc4cc5cc(C)ccc5nc4s3)CC2)c1	-2	·	-4	1	-16
O=C(CCc1ccc(O)c(O)c1)N/N=C/c1ccc2c(c1)OCO2	-6	-7	76*	10	-10
COc1ccc(COCC(O)CN2CC(C)OC(C)C2)cc1OC (centres undefined)	-2	-154*	17	0	4
O=C(Nc1ccc(Oc2ccccc2)nc1)C1CCN(Cc2cccc(F)c2)CC1	2	-6	-17	9	-28
